In the library only some 2.3% were active in any assay of this set; here they are far more common.
USP1-UAF1 inh = Inhibitors of USP1/UAF1: Primary Screen; recombinant USP1/UAF1, Ub-Rhodamine cleavage fluorescence; hit rate 0.23% among 390,000; Potency, µM (top dose mostly 57.1 µM), inactives show at the highest dose activity change, negative = inhibition, most hits filed as inhibitors; AID 743255, 2014; Ubiquitin carboxyl-terminal hydrolase 1 (Homo sapiens), O94782; also: potency is read from the fitted curve at half-maximal effect; nearly all actives have a fitted effect of over 60% in size
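1 nM enzyme complex + cpd, 15 min RT; start with Ub-Rho 150nM final; kinetic fluorescence ex 480/em 540, 6 reads q60 s. Buffer 50mM HEPES pH 7.8, 0.5mM EDTA, 0.1 mg/ml BSA, 1mM TCEP, 0.01% Tween-20.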
Tau fluor cs = Counterscreen qHTS for Inhibitors of Tau Fibril Formation, Fluorescence Polarization; tau K18 P301L Alexa594 fluorescence, heparin fibrillization; Potency, µM (titrated, usually from 57.7 µM), without a hit: top-dose activity change, negative = decrease; hit rate 0.93% among 280,000; also: potency is read from the fitted curve at half-maximal effect; nearly all actives have a fitted effect of over 55% in size
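Human tau K18 P301L (15 uM unlabeled, 0.24 uM Alexa 594-labeled) in 100 mM sodium acetate pH 7 with 20 uM heparin, 6 hr at 37 C. ThT 30 uM added, 1 hr ambient; Alexa 594 FP and total fluorescence read at 555/632 nm.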
Tau ThT inhib = qHTS for Inhibitors of Tau Fibril Formation, Thioflavin T Binding. Microtubule-associated protein tau (Homo sapiens), P10636. recombinant tau K18 P301L, heparin-induced fibrillization, ThT fluorescence. Potency, µM (series often up to 57.4 µM), for the others: at the highest dose activity, negative = inhibition, actives largely listed as inhibitors. hit rate 2.1% among 270,000; also: potency is read from the fitted curve at half-maximal effect; nearly all actives have a fitted effect of over 55% in size
Target sequence (P10636 561-689 P618L limits assumed): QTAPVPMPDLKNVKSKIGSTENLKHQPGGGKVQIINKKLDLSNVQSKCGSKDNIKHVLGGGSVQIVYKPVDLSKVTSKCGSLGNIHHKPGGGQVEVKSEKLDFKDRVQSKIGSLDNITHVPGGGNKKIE
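K18 P301L tau (15 uM + 0.24 uM Alexa 594-tagged), heparin 20 uM, NaOAc pH 7, 6 h 37 C; ThT 30 uM, 1 h RT, ex 450/em 510 nm.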
FBPA coupling cs = qHTS Assay for Inhibitors of Fructose-1,6-bisphosphate Aldolase from Giardia Lamblia: Coupling assay counterscreen | coupling enzyme system counterscreen, AmpLite Red fluorescence | AID 2472, 2010 | hit rate 0.67% among 290,000 | activity change, negative = inhibition, % at 58.2 µM, hits read low; in the data active = activity change below about -30%
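Counterscreen lacking aldolase: glyceraldehyde-3-phosphate coupling-enzyme reagent preincubated 10 min at RT with compound (at 57.5 uM final), then substrate/coupling system with AmpLite Red added; fluorescence read at 525/598 nm after 20 min RT.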
Tau fibril FP = qHTS for Inhibitors of Tau Fibril Formation, Fluorescence Polarization. Microtubule-associated protein tau (Homo sapiens), P10636. K18 P301L tau heparin fibrillization, Alexa594 FP, 6 h. Potency, µM (highest dose often 57.7 µM), inactives show at the top dose activity, negative = inhibition, most hits filed as inhibitors. hit rate 0.39% among 280,000. AID 1468, 2008; also: potency is read from the fitted curve at half-maximal effect; nearly all actives have a fitted effect of over 55% in size
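Heparin (20 uM) drove fibril formation of recombinant tau K18 P301L, 15 uM unlabeled with 0.24 uM Alexa 594 label, for 6 hr at 37 C in 100 mM sodium acetate pH 7. Fluorescence polarization (555/632 nm) read 1 hr after 30 uM ThT.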
* marks the source's active call; other numbers are inactive results; u = inconclusive; x = no result shown; [ ] = another dose, or the depositor's remark. Unless noted, calls follow the shape of the dose curve; as a rule, active = well fitted curve in the direction sought with a large enough effect; inconclusive = small, poorly fitted or top-dose-only effect, or another doubt; inactive = no such curve, though single readings can be large; an effect the other way counts as inactive or inconclusive. % is scaled to controls: 0 for no effect and ±100 for the full control effect.

SMILES	USP1-UAF1 inh	Tau fluor cs	Tau ThT inhib	FBPA coupling cs	Tau fibril FP
NC(=S)N=Nc1c(O)[nH]c2c(Br)cc(Br)cc12	-17.1%	-17.5%	7.94µM*	-7.9	15.8%
COc1cc(/C=C2\SC(=S)N(C(Cc3ccccc3)C(=O)O)C2=O)ccc1O (configuration not stated)	-24.4%	-16.9%	11.2µM*	9.7	1.5%
CCc1ccccc1NC(=O)CSc1nnc(-c2nonc2NC(C)=O)n1C	-4.0%	-1.3%	3.4%	x	-0.5%
N#C/C(=N\Nc1ccc(S(=O)(=O)N2CCCCCC2)cc1)C(N)=S	0.9%	-19.4%	14.1µM*	4.6	6.1%
O=C(CSc1nc2ccccc2c2nc(-c3ccccc3)nn12)Nc1ccc(Br)cc1	-13.0%	-10.0%	-2.3%	x	-9.6%
CCN(CC)c1cc(C)c2cc(NC(=O)c3cccc(F)c3)ccc2n1	u	31.6µM*[quencher]	u	x	16.1%
CCCn1c(/N=C/c2c[nH]c3ccccc23)nc2ccccc21	-3.5%	u	-6.6%	-3.4	u
CCCOc1ccc(CN2C(=O)C(=O)c3cccc(C)c32)cc1	-24.0%	-25.7%	17.8µM*	x	-2.9%
O=C(Cn1c(=O)n(Cc2ccccc2)c(=O)c2sc3ccccc3c21)Nc1ccc(F)cc1	-10.4%	-10.8%	u	x	u
CCCC(=O)Oc1c(Sc2ccc(C)cc2)c(C)nn1-c1ccccc1	-15.8%	-28.4%	25.1µM*	x	u
CCOC(=O)c1cc(-c2ccc(C)cc2)n(CCC(=O)Nc2cc(Cl)ccc2C)c1C	-29.7%	-0.2%	u	x	2.8%
NC1=C(Br)C(=O)c2ncccc2C1=O	4.47µM*	x	x	x	x
Cc1ccc(Nc2nc(N)c([N+](=O)[O-])c(NCc3ccccc3)n2)cc1	0.6%	u	u	-3.2	u
CCCn1c(-c2ccc(F)cc2)nc2c(N3CCN(CCC(=O)OCC)CC3)nc(C)nc21	x	-10.5%	-8.4%	-1.6	0.8%
Cc1ccsc1/C=C/C1=Cc2c(sc(NC(=O)CSc3n[nH]c(N)n3)c2C#N)C(C)(C)C1	-16.0%	u	15.8µM*	-4.1	-12.8%
O=C(Nc1ccccc1-c1nc2ccccc2s1)c1ccc(F)cc1	-20.4%	-13.7%	-10.6%	x	-3.9%
CNc1sc(C(=O)c2ccc(F)cc2)c(N)c1-c1nc2ccccc2s1	-14.9%	u	15.8µM*	-0.4	-0.7%
N#Cc1nc(-c2cccs2)oc1NCc1ccccc1	-22.7%	u	-17.1%	3.7	12.0%
COC1=C(Nc2ccc(OC)cc2)C(=O)C(OC)=C(Nc2ccc(OC)cc2)C1=O	-10.6%	x	x	x	x
O=C(/C=C/c1ccc(O)c(O)c1)OCCc1ccccc1	-7.3%	11.2µM*[quencher]	u	-1.4	u
O=C(O)c1ccc(N=Nc2c(O)ccc3ncccc23)cc1	u	x	x	-13.0	x
CCOC(=O)c1ccc(NC(=O)Nc2ccc3snnc3c2)cc1	-23.9%	-24.6%	3.9%	x	11.2µM*
COc1ccc(/C=C/C(=O)c2ccc(Cl)s2)cc1O	-23.3%	u	7.94µM*	-2.4	u
CCN1C(=O)CS/C1=N\S(=O)(=O)c1ccc(Cl)cc1	-8.6%	-6.4%	-3.0%	1.3	-1.5%
CCOc1ccc(Nc2nc3ccccc3n3nnnc23)cc1	-24.7%	u	-15.6%	-2.6	9.5%
SMILES	USP1-UAF1 inh	Tau fluor cs	Tau ThT inhib	FBPA coupling cs	Tau fibril FP
COC(=O)c1c(-c2cccs2)csc1NC(=O)c1ccc(C)cc1	u	-24.7%	31.6µM*	x	u
COc1ccc2[nH]cc(CCNc3ncncc3-c3cccc(C#N)c3)c2c1	x	x	x	-3.1	x
COc1ccccc1Nc1c2c(nc3ccc(NC(=O)c4ccccc4F)cc13)CCCC2	-18.1%	u	u	x	4.2%
O=C(Nc1ccc(-c2nc3ccccc3[nH]2)cc1)c1ccc2c(c1)OCO2	-14.5%	-24.2%	u	x	5.8%
CCOC(=O)c1ccc(Cl)c(NC(=O)c2ccc(-c3ccccc3)cc2)c1	u	4.1%	3.5%	3.3	-3.6%
NS(=O)(=O)c1ccc(NC2=CC(c3ccc([N+](=O)[O-])cc3)N(c3ccc(S(N)(=O)=O)cc3)C2=O)cc1 (configuration not stated)	-8.8%	12.6µM*[quencher]	u	-1.2	-14.5%
CCC(=O)N1CCN(c2ccc(NC(=O)c3cc4ccccc4o3)cc2)CC1	-9.9%	u	2.82µM*	1.6	2.2%
N#C/C(=C(/O)c1ccc(-c2cccc([N+](=O)[O-])c2)o1)c1nc2ccccc2s1	u	u	6.31µM*	-2.0	9.8%
O=C(CCc1nnc2ccc(N3CCC4(CC3)OCCO4)nn12)N1CCCCC1	-21.0%	x	x	2.5	x
Cn1c(=O)c(Nc2ccc(O)cc2)c2c3c(cccc31)C(=O)c1ccccc1-2	-6.2%	14.1µM*[quencher]	7.94µM*	-10.1	u
Cc1ccc(CN(Cc2cc3cc4c(cc3[nH]c2=O)OCCO4)Cc2nnnn2Cc2ccco2)cc1	u	-28.5%	35.5µM*	-4.7	u
COCCN1CCn2c(nc3cc(NC(=O)NC4CCCCC4)ccc32)C1	-13.9%	-29.4%	u	-30.7*	8.4%
COc1cc([N+](=O)[O-])ccc1NC(=O)Nc1ccc2c(c1)OCCO2	-12.5%	15.8µM*[quencher]	12.6µM*	-9.7	u
O=[N+]([O-])c1ccc2c(c1)S(=O)(=O)C=C2	x	x	x	-2.5	x
O=C1/C(=C/c2ccco2)CCC1C1CCCC1 (configuration not stated)	-16.8%	-17.9%	u	6.2	-7.3%
O=[N+]([O-])/C(C(Cl)=C(Cl)Cl)=C(/Sc1ccccc1)N1CCCCC1	-17.3%	-26.6%	22.4µM*	2.8	u
O=C(/C(N=Nc1cccc([N+](=O)[O-])c1)=C(/O)c1ccc(Br)cc1)C(F)(F)F	x	15.8µM*[quencher]	25.1µM*	1.5	8.0%
Cc1cc(C)c2nc(N(CCCN(C)C)C(=O)c3ccc4c(c3)CCCC4)sc2c1	-13.2%	x	x	x	x
CCOc1cccc(C=Nc2cc(C)cc(C)c2O)c1O	u	u	25.1µM*	0.6	u
O=C(c1ccc(N2CCCCC2)c([N+](=O)[O-])c1)N1CCN(c2ccccn2)CC1	-23.6%	-7.1%	u	-1.7	8.2%
CCOC(=O)C1C(C(=O)OCC)C(C)(C)C1N(C)C (configuration not stated)	-27.2%	x	x	x	x
CCC1CCC(C(=O)NC(C(=O)NCCN(CC(C)C)CC(C)C)C(C)C)CC1 (configuration not stated)	-11.1%	-8.6%	-8.0%	x	-1.8%
O=C(CSc1nccn1-c1ncc(C(F)(F)F)cc1Cl)c1ccc(Br)cc1	-7.4%	-23.0%	14.1µM*	-0.6	u
CCC12CCCN3CCc4c(n(c5ccccc45)C(O)(C(=O)OC)C1)C32 (configuration not stated)	u	u	17.8µM*	-20.0	u
CC(=O)c1ccc(N(CC(=O)Nc2cc(C)on2)S(=O)(=O)c2ccc(C)cc2)cc1	-6.3%	x	x	x	x

Compound activity deposited in PubChem by National Center for Advancing Translational Sciences (NCATS).
